Calls of active or inactive are those of the source. The calls were made as follows: active = hit-call score of the fitted dose curve at least 0.9, where 1 is the maximum; inactive = score below 0.9.

For orientation: AC50 means the concentration at which the activity in the assay is half-maximal.

Read-out in experiment [1]: Tissue Factor, F3 (gene 2152)
In words: BSK_CASM3C_TissueFactor: BioMAP Diversity Plus: CASM3C Assay for Tissue Factor Biomarker Activity (AID 2283052).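 Also: cell surface tissue factor protein level read by ELISA.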 The settings on record: primary human coronary artery smooth muscle cells; actives raise or lower the signal.

Read-out in experiment [2]: Interferon-gamma inducible Protein 10 (IP10), CXCL10 (gene 3627)
The experiment can be described thus: BSK_hDFCGF_IP10: BioMAP Diversity Plus: hDFCGF Assay for Interferon-gamma inducible Protein 10 (IP10) Biomarker Activity (AID 2283053). The settings on record: primary human foreskin fibroblasts; actives raise or lower the signal. A digest of the protocol: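 Primary foreskin fibroblasts, human; 24 h compound exposure; IP-10 by ELISA; bidirectional fit vs DMSO.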

Read-out in experiment [3]: Urokinase-type plasminogen activator receptor (uPAR), PLAUR (gene 5329)
The experiment can be described thus: BSK_CASM3C_uPAR: BioMAP Diversity Plus: CASM3C Assay for Urokinase-type plasminogen activator receptor (uPAR) Biomarker Activity (AID 2283054).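 Also: cell-surface uPAR protein level quantified by ELISA.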 The settings on record: primary human coronary artery smooth muscle cells; actives raise or lower the signal.

Read-out in experiment [4]: Vascular cell adhesion molecule 1 (VCAM1), VCAM1 (gene 7412)
In words: BSK_CASM3C_VCAM1: BioMAP Diversity Plus: CASM3C Assay for Vascular cell adhesion molecule 1 (VCAM1) Biomarker Activity (AID 2283055).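 Also: VCAM-1 protein level quantified by ELISA on the cells.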 Particulars: primary human coronary artery smooth muscle cells; actives raise or lower the signal.

Read-out in experiment [5]: Collagen III, COL3A1 (gene 1281)
The experiment can be described thus: BSK_hDFCGF_CollagenIII: BioMAP Diversity Plus: hDFCGF Assay for Collagen III Biomarker Activity (AID 2283056). Particulars: primary human foreskin fibroblasts; actives raise or lower the signal. A digest of the protocol:
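ELISA read-out of collagen III from human skin fibroblast cultures sampled 24 h post-dosing. Values were derived by bidirectional fitting relative to the DMSO vehicle control.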

Read-out in experiment [6]: Epidermal growth factor receptor (EGFR), EGFR (gene 1956)
In words: BSK_hDFCGF_EGFR: BioMAP Diversity Plus: hDFCGF Assay for Epidermal growth factor receptor (EGFR) Biomarker Activity (AID 2283057). Particulars: primary human foreskin fibroblasts; actives raise or lower the signal. The procedure, abridged: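 hDFCGF system, primary human foreskin fibroblasts; compound 24 h; EGFR measured by ELISA; DMSO = negative control/baseline; bidirectional fitting.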

Read-out in experiment [7]: Interleukin-8 (IL8), CXCL8 (gene 3576)
In words: BSK_hDFCGF_IL8: BioMAP Diversity Plus: hDFCGF Assay for Interleukin-8 (IL8) Biomarker Activity (AID 2283058). The settings on record: primary human foreskin fibroblasts; actives raise or lower the signal. A digest of the protocol:
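Cells used are human skin primary fibroblasts. Chemical is added, cultures run 24 h, then IL-8 is quantified by ELISA, and gain or loss versus DMSO control is fitted in both directions.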

The nature of experiment [8]: BSK_hDFCGF_Proliferation: Cell Proliferation Assessment in the BioMAP Diversity Plus: hDFCGF Assay (AID 2283059).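 Also: curves fitted for both rise and fall of signal versus DMSO baseline.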 Particulars: primary human foreskin fibroblasts. The procedure, abridged:
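Primary human foreskin fibroblasts, sub-confluent; […]; 10% TCA fix, 0.1% SRB stain, A560 total protein. Gain/loss fitted bidirectionally vs DMSO control.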

Read-out in experiment [9]: Macrophage colony-stimulating factor (MCSF), CSF1 (gene 1435)
In words: BSK_hDFCGF_MCSF: BioMAP Diversity Plus: hDFCGF Assay for Macrophage colony-stimulating factor (MCSF) Biomarker Activity (AID 2283060). The settings on record: primary human foreskin fibroblasts; actives raise or lower the signal. The procedure, abridged:
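Primary human foreskin fibroblasts dosed with chemical; 24 h later, M-CSF quantified by ELISA; curves fitted in both directions vs DMSO negative control.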

The nature of experiment [10]: BSK_hDFCGF_SRB: Viability Assessment in the BioMAP Diversity Plus: hDFCGF Assay (AID 2283061).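 Also: cells exposed to compound for 24 h before the read.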 The settings on record: primary human foreskin fibroblasts. A digest of the protocol:
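Readout is SRB absorbance at 560 nm, reflecting total protein in parallel cultures of human foreskin fibroblasts harvested 24 h after chemical dosing. Activity was fitted bidirectionally relative to DMSO.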

Read-out in experiment [11]: TIMP metallopeptidase inhibitor 1 (TIMP1), TIMP1 (gene 7076)
In words: BSK_hDFCGF_TIMP1: BioMAP Diversity Plus: hDFCGF Assay for TIMP metallopeptidase inhibitor 1 (TIMP1) Biomarker Activity (AID 2283062). Particulars: primary human foreskin fibroblasts; actives raise or lower the signal. The procedure, abridged:
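Human skin fibroblasts (primary), hDFCGF system; compound exposure 24 h; TIMP-1 by ELISA; bidirectional fit vs DMSO negative control; overt cytotoxicity by SRB in parallel wells.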

Read-out in experiment [12]: Monokine induced gamma interferon (MIG), CXCL9 (gene 4283)
The experiment can be described thus: BSK_hDFCGF_MIG: BioMAP Diversity Plus: hDFCGF Assay for Monokine induced gamma interferon (MIG) Biomarker Activity (AID 2283063). Particulars: primary human foreskin fibroblasts; actives raise or lower the signal. The procedure, abridged:
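Chemicals were added to primary human foreskin fibroblast cultures, which were sampled 24 h later. MIG levels were then quantified by ELISA and responses fitted in both directions relative to DMSO.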

Read-out in experiment [13]: Matrix Metallopeptidase 1 (MMP1), MMP1 (gene 4312)
In words: BSK_hDFCGF_MMP1: BioMAP Diversity Plus: hDFCGF Assay for Matrix Metallopeptidase 1 (MMP1) Biomarker Activity (AID 2283064). The settings on record: primary human foreskin fibroblasts; actives raise or lower the signal. A digest of the protocol: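 Primary human foreskin fibroblasts in the hDFCGF system were dosed with test chemical, and MMP1 was measured by ELISA 24 h later. Values come from bidirectional curve fitting against the DMSO baseline.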

Read-out in experiment [14]: Plasminogen activator inhibitor-1 (PAI1), SERPINE1 (gene 5054)
In words: BSK_hDFCGF_PAI1: BioMAP Diversity Plus: hDFCGF Assay for Plasminogen activator inhibitor-1 (PAI1) Biomarker Activity (AID 2283066). Particulars: primary human foreskin fibroblasts; actives raise or lower the signal. A digest of the protocol: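 Primary dermal fibroblasts (human foreskin), hDFCGF system; compound 24 h; PAI-1 by ELISA; bidirectional fit vs DMSO control.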

Read-out in experiment [15]: Intercellular Adhesion Molecule 1 (ICAM1), ICAM1 (gene 3383)
In words: BSK_KF3CT_ICAM1: BioMAP Diversity Plus: KF3CT Assay for Intercellular Adhesion Molecule 1 (ICAM1) Biomarker Activity (AID 2283067). Particulars: primary human keratinocytes with fibroblasts; actives raise or lower the signal. The procedure, abridged: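 ICAM-1 levels are measured by ELISA 24 h after dosing a primary human co-culture of keratinocytes and foreskin fibroblasts. Activity in either direction is fitted relative to DMSO vehicle.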

Experiment [16] can be described thus: BSK_KF3CT_SRB: Viability Assessment in the BioMAP Diversity Plus: KF3CT Assay (AID 2283069).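 Also: total protein by sulforhodamine B staining as a cytotoxicity measure; read 24 h after compound addition.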 The settings on record: primary human keratinocytes with fibroblasts. A digest of the protocol:
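Human primary keratinocyte plus foreskin fibroblast co-culture exposed to chemicals for 24 h. Total protein measured by 0.1% sulforhodamine B staining after 10% TCA fixation, read at 560 nm; bidirectional fitting versus DMSO baseline.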

Read-out in experiment [17]: TIMP metallopeptidase inhibitor 2 (TIMP2), TIMP2 (gene 7077)
The experiment can be described thus: BSK_KF3CT_TIMP2: BioMAP Diversity Plus: KF3CT Assay for TIMP metallopeptidase inhibitor 2 (TIMP2) Biomarker Activity (AID 2283071). The settings on record: primary human keratinocytes with fibroblasts; actives raise or lower the signal. A digest of the protocol:
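Cells: human keratinocytes co-cultured with foreskin fibroblasts. Treat with chemical, 24 h. Measure TIMP-2 by ELISA; fit curves bidirectionally vs DMSO baseline.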

Read-out in experiment [18]: Interleukin-1 alpha (IL1a), IL1A (gene 3552)
In words: BSK_KF3CT_IL1a: BioMAP Diversity Plus: KF3CT Assay for Interleukin-1 alpha (IL1a) Biomarker Activity (AID 2283070). The settings on record: primary human keratinocytes with fibroblasts; actives raise or lower the signal. A digest of the protocol:
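Human keratinocyte plus foreskin fibroblast primary co-culture, sampled 24 h after chemical dosing. IL-1a measured by ELISA; responses fitted bidirectionally against DMSO baseline (negative control), so gain or loss of signal both count.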

Read-out in experiment [19]: Interferon-gamma inducible Protein 10 (IP10), CXCL10 (gene 3627)
The experiment can be described thus: BSK_KF3CT_IP10: BioMAP Diversity Plus: KF3CT Assay for Interferon-gamma inducible Protein 10 (IP10) Biomarker Activity (AID 2283068). The settings on record: primary human keratinocytes with fibroblasts; actives raise or lower the signal. The procedure, abridged:
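In a primary skin co-culture of keratinocytes and fibroblasts, IP-10 is quantified by ELISA at 24 h after dosing. SRB staining of parallel wells monitors overt toxicity. Curves are fitted both directions against DMSO.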

Read-out in experiment [20]: Vascular cell adhesion molecule 1 (VCAM1), VCAM1 (gene 7412)
The experiment can be described thus: BSK_hDFCGF_VCAM1: BioMAP Diversity Plus: hDFCGF Assay for Vascular cell adhesion molecule 1 (VCAM1) Biomarker Activity (AID 2283065).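 As to AC50: VCAM-1 protein level quantified by ELISA after 24 h chemical exposure.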 Particulars: primary human foreskin fibroblasts; actives raise or lower the signal. A digest of the protocol:
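Human foreskin fibroblast primary cells, chemical exposure 24 h; VCAM-1 by ELISA; bidirectional fit, DMSO = negative control/baseline.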

With `O=S(=O)(O)C(F)(F)C(F)(F)OC(F)(F)C(F)(F)F`, the result in experiment [1], in experiment [2], in [3], in experiment [4], in experiment [5] and in experiment [6] was inactive. Besides, the result in experiment [7], in experiment [8], in experiment [9], in experiment [10], in [11] and in [12] was inactive. The outcome in [13], in experiment [14], in experiment [15], in experiment [16] and in [17] was inactive.

`CC1=CC(C)C(C=O)C(C)C1` (configuration not stated) (tested in a mixture with another compound): the result in experiment [1], in experiment [2], in [3], in experiment [4], in experiment [5] and in experiment [6] was inactive. Besides, the result in [7], in experiment [9], in experiment [10], in experiment [11], in experiment [12] and in experiment [13] was inactive. Besides, the outcome in experiment [14], in [15], in [16], in experiment [18] and in [17] was inactive.

Turning to `c1ccc(Sc2ccccc2)cc1`, the AC50 in experiment [1] was 20000 nM (active); in experiment [2], 29300 nM (active); in [4], 20000 nM (active); in experiment [5], 29900 nM (active); in experiment [9], 28100 nM (active); in experiment [10], 39000 nM (active). Moreover, the AC50 is 25500 nM (active) in experiment [11]; 30200 nM (active) in [13]; 20000 nM (active) in [14]; 35500 nM (active) in [16]; 27800 nM (active) in experiment [17]. Further, the result in [3], in experiment [6], in experiment [7], in experiment [12], in experiment [15] and in [19] was inactive.

In the case of `O=S1(=O)CC(Cl)(Cl)C(Cl)(Cl)C1`, the AC50 in [1] was 2070 nM (active); in [2], 961 nM (active); in experiment [3], 1050 nM (active); in experiment [4], 930 nM (active); in [5], 1350 nM (active); in experiment [9], 710 nM (active). Moreover, the half-maximal activity concentration (AC50) is 845 nM (active) in experiment [10]; 839 nM (active) in experiment [11]; 794 nM (active) in experiment [12]; 865 nM (active) in experiment [13]; 613 nM (active) in experiment [20]; 865 nM (active) in [14]. Also, the AC50 was 1400 nM (active) in [15], 1360 nM (active) in experiment [16] and 1360 nM (active) in experiment [17]. The result in experiment [6] and in experiment [7] was inactive.

In the case of `C=C(C)C(=O)OCCC(F)(F)C(F)(F)C(F)(F)C(F)(F)C(F)(F)C(F)(F)C(F)(F)C(F)(F)F`, the outcome in experiment [1], in experiment [2], in [3], in experiment [4], in experiment [5] and in experiment [6] was inactive. Besides, the result in experiment [7], in experiment [9], in experiment [10], in experiment [11], in experiment [12] and in experiment [13] was inactive. In addition, the outcome in experiment [20], in experiment [14], in experiment [15], in experiment [16] and in experiment [17] was inactive.

Consider `OCCN1CCOCC1`, for which the AC50 in [1] is 2220 nM (active). For the same compound, the outcome in experiment [2], in [3], in [4], in experiment [5], in experiment [6] and in experiment [7] was inactive. For the same compound, the result in experiment [9], in experiment [10], in experiment [11], in [12], in experiment [13] and in [14] was inactive. Further, the outcome in experiment [15], in experiment [16], in experiment [18] and in experiment [17] was inactive.
